Activity calls are given as the source filed them.
Columns and labels:
[1] = system: Plasmodium falciparum Sir2 (PF13_0152, Sir2A); assay: Plasmodium falciparum Sir2A binding compounds – biochemical, small-molecule microarray, 635 nm fluorescence, primary screen (AID 1098); conditions: fluorescence 635 nm, higher = more signal;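 further: score merges spot fluorescence intensity with its signal-to-noise ratio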
[2] = probe aDKK1 binding to arrayed compounds – biochemical, biotinylated probe, 635/667 nm fluorescence, primary screen (AID 1099); conditions: small-molecule microarray, higher = more signal;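 further: score merges 667nm spot fluorescence with signal to noise across triplicate slides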
[3] = probe aCHRDL2 binding to arrayed compounds – biochemical, biotinylated probe, 635/667 nm fluorescence, primary screen (AID 1100); conditions: small-molecule microarray, higher = more signal
[4] = change in splice reporter luminescence, either direction, cell-based, HEK293, spliceosome inhibition project, primary screen (AID 1101); conditions: HEK293 splicing luciferase reporter, 24 h, higher = more signal, called active from +8 up or from −8 down;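 further: HEK293 cells carrying a splicing-competent luciferase reporter gene; test concentration not given here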
[5] = biological target: Fibroblast growth factor 10 (Homo sapiens) (UniProt O15520); assay: compounds binding fibroblast growth factor 10 – biochemical, small-molecule microarray, 635 nm fluorescence, primary screen (AID 1102); conditions: FGF10 binding, fluorescence 635 nm, higher = more signal
[6] = system: glycogen synthase kinase-3 (GSK3A per assay name; protocol says GSK3B); assay: compounds binding glycogen synthase kinase-3 – biochemical, small-molecule microarray, 635 nm fluorescence, GSK3A, primary screen (AID 1103); conditions: fluorescence 635 nm, higher = more signal; further: the record names both GSK3A and GSK3B
[7] = biological target: Epidermal growth factor receptor (Homo sapiens) (UniProt P00533); assay: compounds binding epidermal growth factor receptor – biochemical, small-molecule microarray, 635 nm fluorescence, primary screen (AID 1104); conditions: EGFR binding, higher = more signal;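 further: score merges 667 nm emission intensity with spot signal to noise over triplicate slides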
[8] = biological target: Follistatin-related protein 3 (Homo sapiens) (UniProt O95633); assay: compounds binding follistatin-related protein 3 – biochemical, small-molecule microarray, 635 nm fluorescence, primary screen (AID 1105); conditions: FSTL3 binding, higher = more signal;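 further: score merges emission near 667 nm and signal to noise per printed spot across three slides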
[9] = biological target: Dickkopf-related protein 1 (Homo sapiens) (UniProt O94907); assay: small molecules binding DKK1 protein – biochemical, small-molecule microarray, 635 nm fluorescence scan, primary screen (AID 1106); conditions: higher = more signal;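 further: score merges emission near 667 nm with signal to noise over three replicate slides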
[10] = system: Inhibin beta A chain (activin A); assay: small molecules binding activin A – biochemical, small-molecule microarray, 635 nm fluorescence scan, primary screen (AID 1107); conditions: INHBA, higher = more signal;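 further: mouse activin A protein probed at 4.33 µg/mL on printed slides; score merges bound-protein fluorescence near 667 nm with spot signal-to-noise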
[11] = system: Human papillomavirus type 1a protein E7 (residues 44-93); assay: small molecules binding HPV E7 44-93 – biochemical, small-molecule microarray, residues 44-93, 635 nm fluorescence, primary screen (AID 1108); conditions: fluorescence 635 nm, higher = more signal;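 further: E7 fragment applied at 1 µg/mL in TBST for 1 h at 4 C; score combines spot fluorescence with its signal to noise ratio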
[12] = hepatitis C replication reporter changes, two-sided – Huh7 cells, luciferase reporter, HCV replication inhibitor project, primary screen (AID 1109); conditions: Huh7 HCV replicon luciferase reporter, 48 h; higher = more signal;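 further: huh7 hepatoma cells harbouring a luciferase neomycin HCV replicon reporter; luciferase luminescence as measure of HCV replicon replication; test concentration not given here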
[13] = biological target: Left-right determination factor 2 (Homo sapiens) (UniProt O00292); assay: small molecules binding LEFTY2 protein – biochemical, small-molecule microarray, 635 nm fluorescence scan, primary screen (AID 1110); conditions: higher = more signal
[14] = biological target: Calmodulin-1 (Homo sapiens) (UniProt P0DP23); assay: small molecules binding calmodulin-1 with EGTA – biochemical, small-molecule microarray, Cy5-labelled CALM1, profiling panel (AID 1111); conditions: Cy5-CALM1 binding fluorescence, higher = more signal;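 further: labelled calmodulin applied in Tris saline Tween buffer holding calcium plus EGTA and DTT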
[15] = biological target: Calmodulin-1 (Homo sapiens) (UniProt P0DP23); assay: small molecules binding Ca-loaded calmodulin-1 – biochemical, small-molecule microarray, Cy5-labelled CALM1, plus calcium, artefact control for SMM control-protein annotation, profiling panel (AID 1112); conditions: Cy5-CALM1 binding fluorescence, higher = more signal;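 further: score merges spot fluorescence with signal to noise from triplicate slides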
[16] = probe aWnt5a binding to arrayed compounds – biochemical, biotinylated probe, 635/667 nm fluorescence, primary screen (AID 1113); conditions: small-molecule microarray, higher = more signal;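 further: score merges 667 nm fluorescence intensity with signal-to-noise per printed feature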
[17] = probe aShh binding to arrayed compounds – biochemical, biotinylated probe, 635/667 nm fluorescence, primary screen (AID 1114); conditions: small-molecule microarray, higher = more signal;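 further: probe is biotin-labelled aShh protein from a stem cell growth factor screen; measures binding of labelled protein to compounds printed on the slide; score merges feature fluorescence at 667 nm with signal-to-noise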
[18] = probe aNog binding to arrayed compounds – biochemical, biotinylated probe, 635/667 nm fluorescence, primary screen (AID 1115); conditions: small-molecule microarray, higher = more signal;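 further: probe is biotinylated aNog protein used at 0.15 µg/mL for 1 h at 4 C; z-score combines 667 nm fluorescence of each spot with its signal to noise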
[19] = biological target: Torsin-1A-interacting protein 1 (Homo sapiens) (UniProt Q5JTV8); assay: compound microarray binding of lysate hLAP1 – cell lysate, small-molecule microarray, COS7 lysate, 635/667 nm fluorescence, primary screen (AID 1116); conditions: 635 nm fluorescence, higher = more signal
[20] = biological target: Alpha-bungarotoxin (Bungarus multicinctus) (UniProt P60615); assay: compounds binding labelled alpha-BTX control protein – biochemical, small-molecule microarray, Alexa647 label, 635/667 nm fluorescence, artefact control for SMM control protein annotation, profiling panel (AID 1117); conditions: alpha-BTX-A647 binding fluorescence, higher = more signal
Sequence of Alpha-bungarotoxin (Bungarus multicinctus) (P60615 whole entry, looked up): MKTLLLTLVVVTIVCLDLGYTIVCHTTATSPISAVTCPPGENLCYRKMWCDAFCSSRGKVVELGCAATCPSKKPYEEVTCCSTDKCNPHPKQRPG

Sequence of Dickkopf-related protein 1 (Homo sapiens) (O94907 whole entry, looked up): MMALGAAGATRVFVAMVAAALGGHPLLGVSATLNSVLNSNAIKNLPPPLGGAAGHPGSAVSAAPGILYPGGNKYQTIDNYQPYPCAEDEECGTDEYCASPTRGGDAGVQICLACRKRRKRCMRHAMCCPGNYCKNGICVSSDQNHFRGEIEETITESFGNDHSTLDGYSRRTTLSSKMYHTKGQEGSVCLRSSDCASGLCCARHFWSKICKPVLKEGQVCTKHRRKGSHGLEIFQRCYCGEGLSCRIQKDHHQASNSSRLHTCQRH
Sequence of Follistatin-related protein 3 (Homo sapiens) (O95633 whole entry, looked up): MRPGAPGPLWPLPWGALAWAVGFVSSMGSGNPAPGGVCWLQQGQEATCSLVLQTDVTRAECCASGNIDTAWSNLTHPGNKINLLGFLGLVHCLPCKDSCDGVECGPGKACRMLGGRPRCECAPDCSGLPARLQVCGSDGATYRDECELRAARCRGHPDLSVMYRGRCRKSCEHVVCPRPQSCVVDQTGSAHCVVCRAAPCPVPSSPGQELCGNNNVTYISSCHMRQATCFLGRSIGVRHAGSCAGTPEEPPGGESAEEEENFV
Sequence of Left-right determination factor 2 (Homo sapiens) (O00292 whole entry, looked up): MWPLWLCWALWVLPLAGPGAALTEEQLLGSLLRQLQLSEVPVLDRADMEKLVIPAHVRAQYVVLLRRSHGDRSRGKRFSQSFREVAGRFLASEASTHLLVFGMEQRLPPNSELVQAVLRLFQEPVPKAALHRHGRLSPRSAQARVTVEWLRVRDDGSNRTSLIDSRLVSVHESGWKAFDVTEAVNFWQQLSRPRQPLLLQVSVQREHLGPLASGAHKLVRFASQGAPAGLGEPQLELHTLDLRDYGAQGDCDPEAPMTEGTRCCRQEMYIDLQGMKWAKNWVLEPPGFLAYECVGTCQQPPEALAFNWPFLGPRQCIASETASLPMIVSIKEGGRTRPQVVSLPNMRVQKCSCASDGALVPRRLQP
Sequence of Epidermal growth factor receptor (Homo sapiens) (P00533 whole entry, looked up): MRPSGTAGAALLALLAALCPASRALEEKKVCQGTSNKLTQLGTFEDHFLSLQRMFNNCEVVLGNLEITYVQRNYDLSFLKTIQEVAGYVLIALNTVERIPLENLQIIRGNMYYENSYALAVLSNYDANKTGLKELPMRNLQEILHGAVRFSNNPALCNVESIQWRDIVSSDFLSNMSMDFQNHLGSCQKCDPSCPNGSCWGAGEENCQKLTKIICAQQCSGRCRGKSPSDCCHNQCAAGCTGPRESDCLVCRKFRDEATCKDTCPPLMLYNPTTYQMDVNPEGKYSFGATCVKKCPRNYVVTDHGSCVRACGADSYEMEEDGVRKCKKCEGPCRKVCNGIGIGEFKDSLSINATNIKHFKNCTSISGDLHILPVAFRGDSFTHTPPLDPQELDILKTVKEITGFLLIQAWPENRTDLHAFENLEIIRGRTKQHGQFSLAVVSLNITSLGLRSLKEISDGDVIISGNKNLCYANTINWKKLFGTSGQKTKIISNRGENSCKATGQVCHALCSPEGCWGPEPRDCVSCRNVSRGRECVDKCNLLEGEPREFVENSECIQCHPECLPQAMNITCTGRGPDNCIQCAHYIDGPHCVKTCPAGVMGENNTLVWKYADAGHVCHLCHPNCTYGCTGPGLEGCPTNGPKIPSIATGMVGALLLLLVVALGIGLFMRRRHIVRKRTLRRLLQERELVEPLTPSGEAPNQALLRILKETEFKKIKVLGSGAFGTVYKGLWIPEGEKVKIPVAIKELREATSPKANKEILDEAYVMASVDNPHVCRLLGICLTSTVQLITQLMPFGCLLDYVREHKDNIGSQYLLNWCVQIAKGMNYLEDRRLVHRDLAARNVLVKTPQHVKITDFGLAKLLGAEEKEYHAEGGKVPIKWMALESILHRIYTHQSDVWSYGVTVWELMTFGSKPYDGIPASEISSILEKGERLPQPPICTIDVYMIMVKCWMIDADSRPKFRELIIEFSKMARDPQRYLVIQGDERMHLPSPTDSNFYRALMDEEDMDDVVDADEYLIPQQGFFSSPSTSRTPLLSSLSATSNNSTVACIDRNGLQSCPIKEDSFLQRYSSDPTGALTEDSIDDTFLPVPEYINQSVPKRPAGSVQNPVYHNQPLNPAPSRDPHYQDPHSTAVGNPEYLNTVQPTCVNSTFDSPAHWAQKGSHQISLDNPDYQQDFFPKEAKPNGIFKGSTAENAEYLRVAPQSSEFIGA
Sequence of Fibroblast growth factor 10 (Homo sapiens) (O15520 whole entry, looked up): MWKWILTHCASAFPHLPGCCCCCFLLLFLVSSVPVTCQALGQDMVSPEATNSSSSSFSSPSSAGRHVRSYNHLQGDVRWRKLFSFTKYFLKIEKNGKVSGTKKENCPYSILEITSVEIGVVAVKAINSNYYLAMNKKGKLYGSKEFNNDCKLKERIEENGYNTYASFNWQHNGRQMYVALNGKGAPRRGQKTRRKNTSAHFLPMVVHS
Sequence of Torsin-1A-interacting protein 1 (Homo sapiens) (Q5JTV8 whole entry, looked up): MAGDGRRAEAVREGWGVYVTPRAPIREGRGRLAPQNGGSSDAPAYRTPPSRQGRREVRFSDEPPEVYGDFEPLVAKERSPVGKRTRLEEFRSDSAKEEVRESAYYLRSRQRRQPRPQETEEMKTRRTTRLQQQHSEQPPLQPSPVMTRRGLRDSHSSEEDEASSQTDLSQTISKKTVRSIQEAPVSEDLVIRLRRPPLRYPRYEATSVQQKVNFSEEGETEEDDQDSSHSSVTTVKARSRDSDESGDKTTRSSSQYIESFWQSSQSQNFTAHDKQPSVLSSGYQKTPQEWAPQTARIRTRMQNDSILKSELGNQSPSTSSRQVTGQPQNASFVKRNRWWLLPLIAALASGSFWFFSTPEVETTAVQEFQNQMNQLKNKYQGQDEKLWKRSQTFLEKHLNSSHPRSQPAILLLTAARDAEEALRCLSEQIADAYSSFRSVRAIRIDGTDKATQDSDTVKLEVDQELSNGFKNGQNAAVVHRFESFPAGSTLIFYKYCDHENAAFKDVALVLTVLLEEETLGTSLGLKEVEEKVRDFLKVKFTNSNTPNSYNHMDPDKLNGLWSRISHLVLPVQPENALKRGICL

Compound: C=CCNC(=O)[C@H]1[C@@H]2C(=O)O[C@@H](c3ccccc3)[C@@H](c3ccccc3)N2[C@@H](c2ccccc2OCCO)[C@]12C(=O)N(C(=O)OCCOC)c1ccc(C#CCC(C(=O)OC)C(=O)OC)cc12
- composite z-score [1]: 1.1
- composite z-score [2]: 0.572
- composite z-score [3]: 0.155
- z-score [4]: -1.69 (inactive)
- composite z-score [5]: 0.541
- composite z-score [6]: 1.29
- composite z-score [7]: 0.328
- composite z-score [8]: 0.919
- composite z-score [9]: 0.271
- composite z-score [10]: 0.641
- composite z-score [11]: -0.29
- z-score [12]: -1.22
- composite z-score [13]: 0.208
- composite z-score [14]: 1.57
- composite z-score [15]: 0.865
- composite z-score [16]: -0.012
- composite z-score [17]: 0.217
- composite z-score [18]: 0.419
- composite z-score [19]: 0.926
- composite z-score [20]: 1.87

Compound: [N-]=[N+]=NCc1ccccc1[C@H]1OC(c2ccc(OCCCO)cc2)=N[C@@]1(Cc1ccccc1N=[N+]=[N-])C(=O)NCc1ccccc1
- composite z-score [1]: 1.01
- composite z-score [2]: 1.09
- composite z-score [3]: 1.1
- z-score [4]: 0.672 (inactive)
- composite z-score [5]: 1.03
- composite z-score [6]: 1.04
- composite z-score [7]: -0.296
- composite z-score [8]: 0.62
- composite z-score [9]: -0.193
- composite z-score [10]: 1.13
- composite z-score [11]: 0.716
- z-score [12]: -2.02
- composite z-score [13]: -0.334
- composite z-score [14]: 1.54
- composite z-score [15]: 0.642
- composite z-score [16]: 0.239
- composite z-score [17]: 0.407
- composite z-score [18]: 0.57
- composite z-score [19]: 0.447
- composite z-score [20]: 1.71

Compound: CCOC(=O)C1=C[C@@H](c2ccccc2)N(S(=O)(=O)c2ccc(C)cc2)[C@H]1c1ccc(F)cc1
- composite z-score [1]: 0.873
- composite z-score [2]: 0.362
- composite z-score [3]: 0.573
- z-score [4]: -0.162 (inactive)
- composite z-score [5]: 0.635
- composite z-score [6]: 1.29
- composite z-score [7]: 0.158
- composite z-score [8]: 1.04
- composite z-score [9]: 0.675
- composite z-score [10]: 0.589
- composite z-score [11]: 0.431
- z-score [12]: -1.97
- composite z-score [13]: 0.446
- composite z-score [14]: 0.37
- composite z-score [15]: 0.342
- composite z-score [16]: -0.0718
- composite z-score [17]: 0.0929
- composite z-score [18]: 0.862
- composite z-score [19]: 0.904
- composite z-score [20]: 1.27

Compound: C[N+](C)(C)CCCCNC(=O)[C@@H]1C[C@@H]2C(=O)N3CCC[C@H]3C(=O)N2[C@@H]1c1cccc(OCCO)c1
- composite z-score [1]: 0.577
- composite z-score [2]: -0.222
- composite z-score [3]: -0.0397
- z-score [4]: 0.0434 (inactive)
- composite z-score [5]: 0.455
- composite z-score [6]: 0.249
- composite z-score [7]: 0.495
- composite z-score [8]: 1.45
- composite z-score [9]: 1.44
- composite z-score [10]: 0.0648
- composite z-score [11]: -0.745
- z-score [12]: 0.0741
- composite z-score [13]: 1.14
- composite z-score [14]: -0.794
- composite z-score [15]: 0.658
- composite z-score [16]: -0.162
- composite z-score [17]: -0.0626
- composite z-score [18]: -0.0645
- composite z-score [19]: 1.62
- composite z-score [20]: 1.16

Compound: CC[C@@H]1C=C(C(=O)O)[C@H](c2ccccc2)N1S(=O)(=O)c1ccc([N+](=O)[O-])cc1
- composite z-score [1]: 0.956
- composite z-score [2]: -0.255
- composite z-score [3]: 0.887
- z-score [4]: -0.812 (inactive)
- composite z-score [5]: 0.0734
- composite z-score [6]: 1.16
- composite z-score [7]: -0.314
- composite z-score [8]: 0.0657
- composite z-score [9]: -0.538
- composite z-score [10]: 0.781
- composite z-score [11]: 0.672
- z-score [12]: -0.661
- composite z-score [13]: -0.52
- composite z-score [14]: 0.354
- composite z-score [15]: 0.202
- composite z-score [16]: -0.0512
- composite z-score [17]: -0.138
- composite z-score [18]: -0.321
- composite z-score [19]: 1.41
- composite z-score [20]: 0.427

Compound: COCCOC(=O)N1C(=O)[C@@]2(c3cc(C#CCNC(N)=O)ccc31)[C@H](C(=O)N1CCCCCCC1)[C@H]1C(=O)O[C@H](c3ccccc3)[C@H](c3ccccc3)N1[C@@H]2c1ccccc1OCCO
- composite z-score [1]: 0.733
- composite z-score [2]: 1.46
- composite z-score [3]: 0.734
- z-score [4]: -0.12 (inactive)
- composite z-score [5]: 0.718
- composite z-score [6]: 0.205
- composite z-score [7]: 0.79
- composite z-score [8]: 1.22
- composite z-score [9]: 0.485
- composite z-score [10]: 1.33
- composite z-score [11]: 1.32
- z-score [12]: -2.1
- composite z-score [13]: 1.09
- composite z-score [14]: 0.886
- composite z-score [15]: 0.632
- composite z-score [16]: 0.193
- composite z-score [17]: 0.46
- composite z-score [18]: 0.878
- composite z-score [19]: 0.845
- composite z-score [20]: 0.48

Compound: O=C1OCC=C[C@H]2OC34C=CCN(Cc5ccccc5)C(=O)[C@H]3N(CCO)C(=O)[C@@H]4[C@@H]12 (stereo not given in full)
- composite z-score [1]: 1.89
- composite z-score [2]: -0.227
- composite z-score [3]: 0.679
- z-score [4]: -0.632 (inactive)
- composite z-score [5]: -1.09
- composite z-score [6]: -1.46
- composite z-score [7]: -0.435
- composite z-score [8]: -0.596
- composite z-score [9]: -0.965
- composite z-score [10]: 0.0484
- composite z-score [11]: 0.257
- z-score [12]: -0.877
- composite z-score [13]: -0.864
- composite z-score [14]: -0.289
- composite z-score [15]: 0.822
- composite z-score [16]: -0.144
- composite z-score [17]: -0.134
- composite z-score [18]: -0.182
- composite z-score [19]: -0.459
- composite z-score [20]: -0.38

Compound: CO[C@H]1O[C@H](CO)[C@@H](OC(=O)Nc2ccccc2)[C@H](OC(=O)Nc2ccc3c(c2)OCO3)[C@@H]1OC(=O)Nc1ccc2c(c1)OCO2
- composite z-score [1]: 1.51
- composite z-score [2]: 0.355
- composite z-score [3]: 0.749
- z-score [4]: -0.368 (inactive)
- composite z-score [5]: 0.183
- composite z-score [6]: 1.19
- composite z-score [7]: -0.374
- composite z-score [8]: 0.558
- composite z-score [9]: 0.355
- composite z-score [10]: 0.794
- composite z-score [11]: 1.32
- z-score [12]: -0.245
- composite z-score [13]: -0.244
- composite z-score [14]: 1.92
- composite z-score [15]: -0.819
- composite z-score [16]: -0.0944
- composite z-score [17]: 0.151
- composite z-score [18]: 0.038
- composite z-score [19]: 1.99
- composite z-score [20]: 0.361

Compound: COc1ccc(C(=O)Nc2ccc(CN3C(=O)[C@]4(O[C@H](CCn5cc(CCO)nn5)[C@@H]([Si](C)(C)c5ccc(OC)cc5)[C@@H]4C)c4ccccc43)cc2)cc1
- composite z-score [1]: 0.814
- composite z-score [2]: 0.3
- composite z-score [3]: 0.589
- z-score [4]: 5.66 (inactive)
- composite z-score [5]: 0.898
- composite z-score [6]: 1.03
- composite z-score [7]: 0.958
- composite z-score [8]: -0.106
- composite z-score [9]: -0.0456
- composite z-score [10]: 1.11
- composite z-score [11]: 1.05
- z-score [12]: -5.06
- composite z-score [13]: 0.465
- composite z-score [14]: 0.62
- composite z-score [15]: -0.0683
- composite z-score [16]: 0.0857
- composite z-score [17]: 0.199
- composite z-score [18]: -0.363
- composite z-score [19]: 0.793
- composite z-score [20]: 1.31

From PubChem BioAssay
